# Measured values: PubChem BioAssay (NCI)
# The panel holds about 83,000 compounds, 20% with a hit somewhere; the sample as a whole holds those more often.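 Method: cells in 96-well plates; compound added at one concentration; 48 h incubation; percent growth measured; values under 10 scored active.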 Activity calls are given as the source filed them.
# Test system: UACC-257 melanoma
# Assay: NCI-60 one-dose screen, 48 h (100 = growth as untreated, 0 = no growth, -100 = all killed)
# Details: 10 µM unless noted
row,Structure (SMILES),growth
1,CC(=O)Nc1ccc2c(c1)Cc1c(F)cccc1-2,110% (inactive)
2,COc1ccc(-c2cncnc2N)cc1OC,111% (inactive)
3,CN(C)c1ccc2cc(-c3ccc(Cl)c(Cl)c3)c(N)nc2c1,21.3% (inactive)
4,O=C(Nc1ccccn1)[C@H](O)[C@@H](O)C(=O)N1CCOCC1,101% (inactive)
5,O=C(NC(=S)Nc1ccc(-c2nc3ccccc3[nH]2)cc1)c1ccc2ccccc2c1,49.2% (inactive)
6,CCCCCCN(CCCCCC)CC(O)c1cccc2ccc(Cl)cc12 (stereo not drawn),74.4% (inactive)
7,Cc1ccc(S(=O)(=O)N(CC[C@@H]2C[C@H]2c2cc3ccccc3o2)C(=O)NC2CCCCC2)cc1,108% (inactive)
8,Clc1ccc2[nH]c3c(NCCCN4CCOCC4)ncnc3c2c1,98.2% (inactive)
9,Fc1ccc(Nc2ccc3cc(OCCCN4CCOCC4)ccc3n2)cc1F,30.4% (inactive)
10,CNC(=O)NCC1OC(n2cnc3c(NC(=O)Nc4ccccc4)ncnc32)C2OC(C)(C)OC12 (stereo not drawn),107% (inactive)
11,CCN(CC)CCOC(=O)Nc1ccccc1Cl,105% (inactive)
12,N=C(N)c1ccc(-c2ccc(-c3ccc(Cl)c(Cl)c3)o2)cc1,84.5% (inactive)
13,Cc1[nH]c(-c2nc3ccccc3[nH]2)c(C)c1C(=O)N1CCc2sccc2C1,96.9% (inactive)
14,CC(C)(C)c1ccc(C(=O)Nc2sc3c(c2C(N)=O)CCC(=O)C3)cc1,-30.4% (active)
15,Cc1nc(Nc2ccccn2)sc1C(=O)/C=C/c1ccc(Br)cc1,95.7% (inactive)
16,C/C(=N\NC(=O)Cn1c(-c2ccc(S(C)(=O)=O)cc2)nc2cc(Cl)ccc21)c1ccc(Cl)cc1,79.2% (inactive)
17,CCOC(=O)c1c(C)[nH]c(C(=O)CCC(=O)OC)c1C,112% (inactive)
18,C=C1C(=O)O[C@H]2[C@H]1CC/C(COC(=O)NCc1ccc(Cn3c(=O)sn(CCCCl)c3=O)cc1)=C\CC[C@@]1(C)O[C@@H]21,10.4% (inactive)
19,COc1cc(C2C=C(c3cccc(NC(C)=O)c3)Nc3ncnn32)cc(OC)c1OC (stereo not drawn),71.2% (inactive)
20,O=C(Oc1ccc[nH]c1=O)c1cc([N+](=O)[O-])cc([N+](=O)[O-])c1,19.7% (inactive)

row,Structure (SMILES),growth
1,COc1ccc(Oc2nc(Nc3ccc(N4CCOCC4)nc3)ncc2NC(=O)c2cc(OC)cc(OC)c2)cc1,89.7% (inactive)
2,COC(=O)c1ccc2oc(NC(=O)c3ccc(N4CCOCC4)c([N+](=O)[O-])c3)nc2c1,97.9% (inactive)
3,O=C1Nc2ccccc2/C1=N/N=C/c1ccc(OC2OC(CO)C(O)C(O)C2O)cc1 (stereo not drawn),106% (inactive)
4,C=CC(=O)Nc1cccc(C)c1Nc1cc(-c2cccnc2Cc2c(C)c(OC)cc(OC)c2C)ncn1,21.4% (inactive)
5,OC(COc1cccc2ccccc12)CN1CCN(c2ccccc2)CC1 (stereo not drawn),63.3% (inactive)
6,CC(=O)Nc1cccc(C2=CC(c3ccc(C)cc3)n3ncnc3N2)c1 (stereo not drawn),112% (inactive)
7,O=C(CC12CC3CC(CC(C3)C1)C2)NCCOCCOCCNC(=O)c1cc2c(o1)C(=O)c1ccccc1C2=O,-95.3% (active)
8,N=C(N)c1ccc(-c2ccc(/C=C/c3ccccc3)s2)cc1,105% (inactive)
9,CNC1(C#N)CCN(Cc2ccccc2)CC1,101% (inactive)
10,O=C(/C=C/C12c3ccccc3C(c3ccccc31)C1C(=O)N(c3ccccc3)C(=O)C12)c1ccc(Cl)cc1 (stereo not drawn),20.2% (inactive)
11,CCNCCNc1cc(-c2ccc(Cl)cc2)c(C#N)c2nc3ccccc3n12,-79.4% (active)
12,CN(C)c1ccc2cc(-c3ccccc3F)c(N)nc2c1,45.7% (inactive)
13,O=C1Nc2ccccc2/C1=N/N=C/c1c[nH]c2ccccc12,92.4% (inactive)
14,COc1ccc(/C=C(\C#N)n2nnc3ccccc32)cc1,77.5% (inactive)
15,N#Cc1c(Oc2ccc([N+](=O)[O-])cc2)nc2sc3cc(Cl)ccc3n2c1=N,57.6% (inactive)
16,O=C(NCCOCCOCCOCCNC(=O)c1cc2c(o1)C(=O)c1ccccc1C2=O)NC12CC3CC(CC(C3)C1)C2,-77% (active)
17,O=C(Oc1ccc([N+](=O)[O-])cc1)c1ccc(CBr)cc1,92.6% (inactive)
18,CCn1c(Sc2nnc(NC(=O)CCN3CCCC3)s2)nc2c1c(=O)n(C)c(=O)n2C,102% (inactive)
19,CC(=[N-])N1CCC[C@@H](Nc2c3ccccc3nc3ccccc23)C1.[Cl][Pt].[NH-]CCC[NH-],66.9% (inactive)

# Test system: M14 melanoma
# Assay: as above
# Details: 10 µM unless noted
row,Structure (SMILES),growth
1,CC(=O)Nc1ccc2c(c1)Cc1c(F)cccc1-2,119% (inactive)
2,COc1ccc(-c2cncnc2N)cc1OC,103% (inactive)
3,CN(C)c1ccc2cc(-c3ccc(Cl)c(Cl)c3)c(N)nc2c1,25.5% (inactive)
4,O=C(Nc1ccccn1)[C@H](O)[C@@H](O)C(=O)N1CCOCC1,103% (inactive)
5,O=C(NC(=S)Nc1ccc(-c2nc3ccccc3[nH]2)cc1)c1ccc2ccccc2c1,38% (inactive)
6,CCCCCCN(CCCCCC)CC(O)c1cccc2ccc(Cl)cc12 (stereo not drawn),63.3% (inactive)
7,Cc1ccc(S(=O)(=O)N(CC[C@@H]2C[C@H]2c2cc3ccccc3o2)C(=O)NC2CCCCC2)cc1,96.5% (inactive)
8,Clc1ccc2[nH]c3c(NCCCN4CCOCC4)ncnc3c2c1,73.8% (inactive)
9,Fc1ccc(Nc2ccc3cc(OCCCN4CCOCC4)ccc3n2)cc1F,-6.62% (active)
10,CNC(=O)NCC1OC(n2cnc3c(NC(=O)Nc4ccccc4)ncnc32)C2OC(C)(C)OC12 (stereo not drawn),88.8% (inactive)
11,CCN(CC)CCOC(=O)Nc1ccccc1Cl,86.1% (inactive)
12,N=C(N)c1ccc(-c2ccc(-c3ccc(Cl)c(Cl)c3)o2)cc1,11.8% (inactive)
13,Cc1[nH]c(-c2nc3ccccc3[nH]2)c(C)c1C(=O)N1CCc2sccc2C1,94.6% (inactive)
14,CC(C)(C)c1ccc(C(=O)Nc2sc3c(c2C(N)=O)CCC(=O)C3)cc1,-49.2% (active)
15,Cc1nc(Nc2ccccn2)sc1C(=O)/C=C/c1ccc(Br)cc1,80.7% (inactive)
16,C/C(=N\NC(=O)Cn1c(-c2ccc(S(C)(=O)=O)cc2)nc2cc(Cl)ccc21)c1ccc(Cl)cc1,81% (inactive)
17,CCOC(=O)c1c(C)[nH]c(C(=O)CCC(=O)OC)c1C,97.5% (inactive)
18,C=C1C(=O)O[C@H]2[C@H]1CC/C(COC(=O)NCc1ccc(Cn3c(=O)sn(CCCCl)c3=O)cc1)=C\CC[C@@]1(C)O[C@@H]21,5.43% (active)
19,COc1cc(C2C=C(c3cccc(NC(C)=O)c3)Nc3ncnn32)cc(OC)c1OC (stereo not drawn),20.4% (inactive)
20,O=C(Oc1ccc[nH]c1=O)c1cc([N+](=O)[O-])cc([N+](=O)[O-])c1,101% (inactive)

row,Structure (SMILES),growth
1,COc1ccc(Oc2nc(Nc3ccc(N4CCOCC4)nc3)ncc2NC(=O)c2cc(OC)cc(OC)c2)cc1,72.8% (inactive)
2,COC(=O)c1ccc2oc(NC(=O)c3ccc(N4CCOCC4)c([N+](=O)[O-])c3)nc2c1,98.8% (inactive)
3,O=C1Nc2ccccc2/C1=N/N=C/c1ccc(OC2OC(CO)C(O)C(O)C2O)cc1 (stereo not drawn),108% (inactive)
4,C=CC(=O)Nc1cccc(C)c1Nc1cc(-c2cccnc2Cc2c(C)c(OC)cc(OC)c2C)ncn1,53.4% (inactive)
5,OC(COc1cccc2ccccc12)CN1CCN(c2ccccc2)CC1 (stereo not drawn),86.8% (inactive)
6,CC(=O)Nc1cccc(C2=CC(c3ccc(C)cc3)n3ncnc3N2)c1 (stereo not drawn),112% (inactive)
7,O=C(CC12CC3CC(CC(C3)C1)C2)NCCOCCOCCNC(=O)c1cc2c(o1)C(=O)c1ccccc1C2=O,-73.6% (active)
8,N=C(N)c1ccc(-c2ccc(/C=C/c3ccccc3)s2)cc1,31.8% (inactive)
9,CNC1(C#N)CCN(Cc2ccccc2)CC1,94% (inactive)
10,O=C(/C=C/C12c3ccccc3C(c3ccccc31)C1C(=O)N(c3ccccc3)C(=O)C12)c1ccc(Cl)cc1 (stereo not drawn),30% (inactive)
11,CCNCCNc1cc(-c2ccc(Cl)cc2)c(C#N)c2nc3ccccc3n12,-70.7% (active)
12,CN(C)c1ccc2cc(-c3ccccc3F)c(N)nc2c1,10.5% (inactive)
13,O=C1Nc2ccccc2/C1=N/N=C/c1c[nH]c2ccccc12,59.5% (inactive)
14,COc1ccc(/C=C(\C#N)n2nnc3ccccc32)cc1,-11% (active)
15,N#Cc1c(Oc2ccc([N+](=O)[O-])cc2)nc2sc3cc(Cl)ccc3n2c1=N,78% (inactive)
16,O=C(NCCOCCOCCOCCNC(=O)c1cc2c(o1)C(=O)c1ccccc1C2=O)NC12CC3CC(CC(C3)C1)C2,-40.2% (active)
17,O=C(Oc1ccc([N+](=O)[O-])cc1)c1ccc(CBr)cc1,105% (inactive)
18,CCn1c(Sc2nnc(NC(=O)CCN3CCCC3)s2)nc2c1c(=O)n(C)c(=O)n2C,107% (inactive)
19,CC(=[N-])N1CCC[C@@H](Nc2c3ccccc3nc3ccccc23)C1.[Cl][Pt].[NH-]CCC[NH-],65.3% (inactive)
